Laboratory results published in ChEMBL document CHEMBL3988442, “University of Dundee, Small-Polar-MMV Screening Library” (2021).
For some assays here: Potency and affinity values are given separately.

What was measured:
Set-up in all cases: scale not given: direction of the effect not stated beside the values
[1] = biological target: Protein translocase subunit SecA (Escherichia coli (strain K12)) (UniProt P10408); experiment: Assay to Identify E. coli SecA ATPase Inhibitors; format: functional; details: 30 µM
[2] = biological target: T1, Ubiquitin-activating enzyme e1, putative (Leishmania donovani (strain BPK282A1)) (UniProt E9BSI1); experiment: Leishmania donovani Ubiquitin Activating Enzyme (LdE1); format: functional; details: 30 µM
T1 sequence (whole entry): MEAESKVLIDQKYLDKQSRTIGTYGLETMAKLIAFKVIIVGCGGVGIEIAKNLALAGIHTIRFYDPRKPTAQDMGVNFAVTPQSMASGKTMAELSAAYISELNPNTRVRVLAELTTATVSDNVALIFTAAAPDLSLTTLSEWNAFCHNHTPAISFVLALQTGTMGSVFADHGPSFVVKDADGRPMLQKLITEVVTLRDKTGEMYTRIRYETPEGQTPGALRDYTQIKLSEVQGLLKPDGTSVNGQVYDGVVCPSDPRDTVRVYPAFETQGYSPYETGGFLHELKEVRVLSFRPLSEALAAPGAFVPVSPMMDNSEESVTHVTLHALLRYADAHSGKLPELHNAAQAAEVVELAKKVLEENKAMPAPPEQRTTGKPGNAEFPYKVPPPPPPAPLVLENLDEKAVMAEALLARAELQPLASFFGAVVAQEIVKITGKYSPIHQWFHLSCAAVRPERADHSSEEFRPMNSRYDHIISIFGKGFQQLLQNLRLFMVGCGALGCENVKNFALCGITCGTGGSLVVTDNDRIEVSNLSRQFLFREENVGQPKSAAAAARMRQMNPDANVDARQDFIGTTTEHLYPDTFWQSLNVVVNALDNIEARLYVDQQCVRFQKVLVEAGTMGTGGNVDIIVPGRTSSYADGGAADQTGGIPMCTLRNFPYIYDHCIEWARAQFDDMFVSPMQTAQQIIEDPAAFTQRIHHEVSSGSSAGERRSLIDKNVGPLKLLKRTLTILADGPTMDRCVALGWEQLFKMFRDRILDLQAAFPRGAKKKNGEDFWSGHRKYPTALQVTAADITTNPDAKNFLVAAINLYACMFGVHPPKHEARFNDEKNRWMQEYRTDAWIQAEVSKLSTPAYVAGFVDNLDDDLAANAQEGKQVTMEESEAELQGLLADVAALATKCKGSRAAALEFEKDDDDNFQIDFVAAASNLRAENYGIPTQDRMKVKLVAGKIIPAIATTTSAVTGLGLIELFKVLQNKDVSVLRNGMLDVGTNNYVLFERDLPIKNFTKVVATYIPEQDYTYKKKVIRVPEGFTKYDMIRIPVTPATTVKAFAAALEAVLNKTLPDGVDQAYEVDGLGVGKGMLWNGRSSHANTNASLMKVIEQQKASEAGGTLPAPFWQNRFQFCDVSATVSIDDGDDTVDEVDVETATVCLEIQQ

[3] = biological target: AMP-activated protein kinase, AMPK (Homo sapiens) (UniProt P54646+O43741+P54619+Q9UGJ0+Q9Y478+Q13131+Q9UGI9); experiment: AMP-dependent Kinase enzyme assay. An in vitro enzyme assay that detects ADP turnover that is directly proportional to AMPK activity. This uses naive AMPK that is activated during the assay with MK-8722; format: functional; details: 30 µM
[4] = biological target: Sialic acid-binding Ig-like lectin 9 (Homo sapiens) (UniProt Q9Y336); experiment: Hs-Siglec9 ALPHAscreen SOP 20170721; details: 10 µM
Trypanosoma cruzi = experiment: Trypanosoma cruzi phosphomannomutase and mannose-1-phosphate guanylyltransferase assay; format: functional; details: 10 µM
[5] = biological target: T2, Arginase-2, mitochondrial (Homo sapiens) (UniProt P78540); experiment: in vitro enzyme assay to detect the production of urea directly proportional to the activity of Arginase II; format: functional; details: 33.3 µM; further: in the data most compounds retested in dose-response had high values
T2 sequence (whole entry): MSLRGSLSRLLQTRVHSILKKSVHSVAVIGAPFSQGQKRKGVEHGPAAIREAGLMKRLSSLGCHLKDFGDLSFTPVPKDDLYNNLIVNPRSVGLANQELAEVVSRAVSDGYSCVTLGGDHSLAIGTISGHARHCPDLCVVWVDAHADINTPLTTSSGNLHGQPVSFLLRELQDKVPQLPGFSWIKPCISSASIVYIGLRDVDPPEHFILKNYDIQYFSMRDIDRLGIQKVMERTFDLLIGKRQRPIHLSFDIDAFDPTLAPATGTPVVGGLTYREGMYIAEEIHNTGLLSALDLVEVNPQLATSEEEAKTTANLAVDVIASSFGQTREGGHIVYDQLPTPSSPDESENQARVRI

[6] = biological target: T3, Proteasome subunit beta (Trypanosoma cruzi) (UniProt O96673); experiment: Trypanosoma cruzi proteasome chymotrypsin-like activity (TcProtChymo) assay.; further: in the data most compounds retested in dose-response had high values; format: functional; details: 9.37 µM
T3 sequence (whole entry): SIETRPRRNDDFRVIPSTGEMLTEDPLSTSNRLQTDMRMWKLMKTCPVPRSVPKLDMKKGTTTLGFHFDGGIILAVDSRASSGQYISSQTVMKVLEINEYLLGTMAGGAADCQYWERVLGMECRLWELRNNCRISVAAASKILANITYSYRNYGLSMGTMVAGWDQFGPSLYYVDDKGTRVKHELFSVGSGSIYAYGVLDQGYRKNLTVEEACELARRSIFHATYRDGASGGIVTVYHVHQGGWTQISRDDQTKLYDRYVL

Homo sapiens = organism: Homo sapiens; experiment: To identify inhibition of the IFN signalling (Jak-Stat) pathway via expression of an eGFP reporter gene under the control of an IFN-stimulated response element (ISRE) containing MxA promoter.; format: functional; details: 30 µM
[7] = biological target: T4, Tyrosyl-tRNA synthetase, putative (Trypanosoma cruzi (strain CL Brener)) (UniProt Q4DSP6); experiment: Trypanosoma cruzi tyrosyl tRNA synthetase (TcYRS) _High Tyrosine SOP; format: functional; details: 30 µM; further: in the data most compounds retested in dose-response had high values
T4 sequence (whole entry): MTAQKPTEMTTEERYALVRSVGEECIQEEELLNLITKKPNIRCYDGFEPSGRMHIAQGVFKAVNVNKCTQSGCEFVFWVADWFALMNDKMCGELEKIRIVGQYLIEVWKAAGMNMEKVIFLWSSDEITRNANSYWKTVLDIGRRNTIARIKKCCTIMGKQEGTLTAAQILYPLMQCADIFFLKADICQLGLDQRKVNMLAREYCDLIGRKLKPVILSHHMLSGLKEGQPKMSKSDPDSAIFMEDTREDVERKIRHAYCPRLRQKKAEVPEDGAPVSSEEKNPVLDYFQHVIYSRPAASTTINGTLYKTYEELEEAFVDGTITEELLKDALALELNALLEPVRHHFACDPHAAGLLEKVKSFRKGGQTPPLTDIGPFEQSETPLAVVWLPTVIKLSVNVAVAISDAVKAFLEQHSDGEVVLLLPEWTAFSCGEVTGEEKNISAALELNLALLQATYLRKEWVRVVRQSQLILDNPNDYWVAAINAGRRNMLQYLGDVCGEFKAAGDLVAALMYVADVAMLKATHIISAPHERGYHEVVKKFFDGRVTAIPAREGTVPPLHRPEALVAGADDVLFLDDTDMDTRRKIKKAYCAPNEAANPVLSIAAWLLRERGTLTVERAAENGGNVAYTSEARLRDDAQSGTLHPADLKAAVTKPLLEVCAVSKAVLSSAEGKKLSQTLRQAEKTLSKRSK

[8] = biological target: T4, Tyrosyl-tRNA synthetase, putative (Trypanosoma cruzi (strain CL Brener)); experiment: Trypanosoma cruzi tyrosyl tRNA synthetase (TcYRS) SOP; format: functional; details: 30 µM
[9] = biological target: Chromo domain-containing protein 1 (Saccharomyces cerevisiae (strain ATCC 204508 / S288c) (Baker's yeast)) (UniProt P32657); experiment: ScCHD-1 Enzyme Inhibition Assay; format: functional; details: 30 µM; further: in the data most compounds retested in dose-response had high values
Chromo domain-containing protein 1 (Saccharomyces cerevisiae (strain ATCC 204508 / S288c) (Baker's yeast)), sequence (P32657 whole entry, the tested form may be a part): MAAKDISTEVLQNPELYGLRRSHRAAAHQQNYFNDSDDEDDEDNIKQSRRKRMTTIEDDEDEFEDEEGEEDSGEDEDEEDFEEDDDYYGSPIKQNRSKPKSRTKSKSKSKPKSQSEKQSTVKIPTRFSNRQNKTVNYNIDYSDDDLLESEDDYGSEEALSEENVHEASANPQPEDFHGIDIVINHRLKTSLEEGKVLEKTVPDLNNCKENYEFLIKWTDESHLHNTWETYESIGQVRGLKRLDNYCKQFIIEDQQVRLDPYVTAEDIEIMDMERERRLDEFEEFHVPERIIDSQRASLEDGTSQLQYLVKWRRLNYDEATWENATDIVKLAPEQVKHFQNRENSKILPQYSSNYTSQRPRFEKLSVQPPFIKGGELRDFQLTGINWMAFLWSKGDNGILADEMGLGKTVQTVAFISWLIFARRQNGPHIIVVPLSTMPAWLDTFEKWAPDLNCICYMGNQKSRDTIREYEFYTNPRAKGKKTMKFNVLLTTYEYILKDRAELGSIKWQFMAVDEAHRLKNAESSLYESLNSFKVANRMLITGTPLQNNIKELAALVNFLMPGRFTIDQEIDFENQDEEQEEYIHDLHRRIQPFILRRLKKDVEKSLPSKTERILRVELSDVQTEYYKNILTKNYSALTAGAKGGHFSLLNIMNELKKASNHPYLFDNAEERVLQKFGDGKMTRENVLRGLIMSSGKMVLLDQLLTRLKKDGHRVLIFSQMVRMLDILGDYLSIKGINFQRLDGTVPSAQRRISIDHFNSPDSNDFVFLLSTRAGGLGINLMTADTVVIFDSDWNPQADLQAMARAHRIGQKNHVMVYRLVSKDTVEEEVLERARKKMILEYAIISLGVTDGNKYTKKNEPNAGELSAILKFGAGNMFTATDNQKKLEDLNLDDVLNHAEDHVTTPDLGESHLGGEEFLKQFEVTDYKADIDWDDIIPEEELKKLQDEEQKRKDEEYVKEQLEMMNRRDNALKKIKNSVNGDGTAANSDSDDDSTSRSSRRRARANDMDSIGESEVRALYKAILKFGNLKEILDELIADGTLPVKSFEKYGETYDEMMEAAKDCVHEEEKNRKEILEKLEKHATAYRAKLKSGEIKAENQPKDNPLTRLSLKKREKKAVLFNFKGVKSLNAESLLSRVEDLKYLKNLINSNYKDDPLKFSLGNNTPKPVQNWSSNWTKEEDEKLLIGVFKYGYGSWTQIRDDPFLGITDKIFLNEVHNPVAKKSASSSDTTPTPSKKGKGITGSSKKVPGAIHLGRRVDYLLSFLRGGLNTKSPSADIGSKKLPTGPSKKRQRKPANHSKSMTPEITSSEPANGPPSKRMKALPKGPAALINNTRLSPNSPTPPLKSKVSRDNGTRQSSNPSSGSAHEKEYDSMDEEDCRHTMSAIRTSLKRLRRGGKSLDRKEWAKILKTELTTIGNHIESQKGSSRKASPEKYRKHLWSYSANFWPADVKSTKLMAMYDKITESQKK

Protein translocase subunit SecA (Escherichia coli (strain K12)), sequence (P10408 whole entry): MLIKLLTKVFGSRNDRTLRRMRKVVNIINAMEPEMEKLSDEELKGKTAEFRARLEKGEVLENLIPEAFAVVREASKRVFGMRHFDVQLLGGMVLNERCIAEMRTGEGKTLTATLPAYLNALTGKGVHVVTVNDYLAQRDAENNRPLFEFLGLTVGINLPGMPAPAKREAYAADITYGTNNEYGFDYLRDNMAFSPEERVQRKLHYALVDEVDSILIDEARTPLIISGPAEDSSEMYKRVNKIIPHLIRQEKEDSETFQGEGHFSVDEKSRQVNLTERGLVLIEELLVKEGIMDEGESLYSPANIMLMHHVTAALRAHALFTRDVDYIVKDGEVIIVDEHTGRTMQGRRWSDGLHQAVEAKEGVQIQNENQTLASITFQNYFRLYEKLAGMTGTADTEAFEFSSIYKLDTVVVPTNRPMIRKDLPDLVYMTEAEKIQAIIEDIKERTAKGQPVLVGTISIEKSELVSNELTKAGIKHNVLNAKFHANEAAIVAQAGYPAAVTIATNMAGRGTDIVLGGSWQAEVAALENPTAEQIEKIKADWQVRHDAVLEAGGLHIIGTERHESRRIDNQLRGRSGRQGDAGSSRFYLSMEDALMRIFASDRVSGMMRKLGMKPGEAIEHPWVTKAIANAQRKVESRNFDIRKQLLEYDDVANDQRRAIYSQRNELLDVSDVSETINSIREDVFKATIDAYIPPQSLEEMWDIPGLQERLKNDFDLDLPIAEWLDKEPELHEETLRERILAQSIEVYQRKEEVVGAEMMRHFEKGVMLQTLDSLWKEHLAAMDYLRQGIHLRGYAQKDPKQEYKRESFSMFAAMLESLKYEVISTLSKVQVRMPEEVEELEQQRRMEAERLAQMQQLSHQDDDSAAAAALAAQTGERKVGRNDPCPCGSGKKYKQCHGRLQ
Sialic acid-binding Ig-like lectin 9 (Homo sapiens), sequence (Q9Y336 whole entry): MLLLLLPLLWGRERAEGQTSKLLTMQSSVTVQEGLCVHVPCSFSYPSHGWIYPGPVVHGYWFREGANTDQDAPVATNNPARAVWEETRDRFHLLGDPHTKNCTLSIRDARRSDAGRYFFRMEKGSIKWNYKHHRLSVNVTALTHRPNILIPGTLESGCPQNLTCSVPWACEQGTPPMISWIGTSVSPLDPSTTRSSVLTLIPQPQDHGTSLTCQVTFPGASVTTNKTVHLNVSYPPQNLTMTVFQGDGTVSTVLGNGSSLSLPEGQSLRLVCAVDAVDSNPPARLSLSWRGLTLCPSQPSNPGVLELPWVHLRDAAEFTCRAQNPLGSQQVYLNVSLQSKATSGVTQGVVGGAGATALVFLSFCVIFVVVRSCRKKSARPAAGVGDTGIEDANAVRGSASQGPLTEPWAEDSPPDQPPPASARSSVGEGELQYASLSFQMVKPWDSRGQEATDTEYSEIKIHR

SMILES	Percent Effect [1]	Percent Effect [2]	Percent Effect [3]	Percent Effect [4]	Percent Effect (Trypanosoma cruzi)	Percent Effect [5]	Percent Effect [6]	Percent Effect (Homo sapiens)	Percent Effect [7]	Percent Effect [8]	Percent Effect [9]
Cc1cc(C(=O)N2CCc3nnc(N)cc3C2)c(C)n1C1CC1	-4.88%	8.86%	-10.1%	0.435%	-1.95%	-3.23%	20.1%	2.81%	7.29%	17.7%	-16.9%
CCOc1ccccc1-c1noc(CN2CCCC(O)C2)n1 (configuration not stated)	-8.22%	0%	-0.175%	-2.29%	7.54%	-1.47%	1.54%	-2.84%	0.952%	7.06%	-13.3%
Cc1cccc2nc(C(=O)N3CCC(Nc4cccnn4)CC3)cn12	-4.19%	5.2%	2.91%	37.9%	-0.0979%	-1.47%	8.16%	3.1%	0%	9.41%	-18.7%
O=C(N1CCCC1)N1CCc2ncnc(C3CCOC3)c2CC1 (configuration not stated)	2.86%	-2.67%	9.11%	2.99%	-0.591%	3.5%	7.14%	3.4%	3.19%	-1.28%	-1.1%
Cc1ccc(S(=O)(=O)N2C[C@H]3C[C@H](NC(=O)c4ccnn4C)[C@H]3C2)cc1	-1.89%	-6.76%	9.6%	1.27%	-0.988%	-3.02%	-3.28%	84.1%	2.15%	3.9%	14%
CC(C)(C)OC(=O)NC(C)(C)c1noc(CN2CCCCC2)n1	-5.9%	8%	-1.12%	-1.61%	-3.02%	1.04%	9.07%	13.4%	2.73%	8.64%	-7.41%
COc1ccc(CNC(=O)NC(C)Cn2cccn2)cc1O (configuration not stated)	-1.61%	5.2%	-4.12%	3.12%	2.64%	-1.47%	3.15%	25.9%	3.81%	11.8%	-15.6%
Cc1nccn1C1CCCN(C(=O)c2ccc3c(c2)COC3)C1 (configuration not stated)	-0.738%	-2.7%	-1%	7.4%	3.44%	0.554%	-5.39%	-3.77%	4.95%	13.4%	-0.0787%
CC(=O)N1CCCN(C(=O)NCc2ccccn2)CC1	-4.25%	0%	2.97%	0.332%	-5.88%	3.6%	3.81%	2.28%	1.48%	-6.17%	9.43%
Nc1nccc(NCc2cc3n(n2)CCCN(C(=O)C2CCC2)C3)n1	-4.85%	8.22%	2.89%	2.05%	-0.794%	-3.59%	14.5%	9.88%	4.17%	11.1%	-0.468%
Cn1cnc2c1C(COCC1CC1)CN(Cc1ccc3c(c1)OCO3)C2 (configuration not stated)	-5.21%	-2.7%	15%	-2.11%	-0.977%	-3.75%	0.0845%	12.3%	2.97%	-1.22%	-2.11%
CCN(Cc1ccc2c(c1)OCO2)C(=O)CCc1c(C)nc(C)[nH]c1=O	-1.41%	5.26%	1.51%	7.45%	-4.32%	9.96%	6.85%	21.9%	3.43%	9.76%	-1.69%
Cn1c(C(F)(F)F)nn(CCNC(=O)NCc2ccccc2)c1=O	-6.75%	0%	-5.98%	26.1%	7.25%	15%	1.6%	8.74%	4.3%	12.5%	-7.03%
CN(C)C(=O)N1CCN(C(=O)C(c2ccccc2F)N(C)C)CC1 (configuration not stated)	-3.25%	9.72%	-8.74%	14.1%	6.71%	7.06%	14%	-4.8%	4.21%	7.69%	-9.49%
CN(C)C(=O)[C@@H]1C[C@@H]2CCN(Cc3nccs3)C[C@@H]2O1	-4.02%	2.7%	4.31%	-1.06%	-3.62%	-3.5%	21.8%	-10.8%	4.32%	7.69%	3.4%
CNC(=O)c1cc2c(nc1NCC1CC1)CCN(c1ccncn1)CC2	-4.02%	1.33%	11.9%	4.48%	-1.57%	-4.05%	9.61%	35.2%	1.06%	0%	-5.29%
Cc1cc(C(=O)N2CCc3nnc(N(C)C)cc3C2)c(C)n1C1CC1	-2.94%	3.8%	-0.0334%	0.611%	-0.513%	4.52%	16.1%	14%	8.33%	10.1%	-3.64%
c1cncc(C2COC3(CCN(CC4CC4)CC3)C2)c1 (configuration not stated)	-5.88%	5.41%	0.748%	-4.23%	-1.17%	4.58%	12.9%	-13.5%	8.91%	1.22%	-3.69%
CCN(CC)C(CNC(=O)c1ccc(S(C)(=O)=O)cc1)c1ccco1 (configuration not stated)	-2.81%	2.7%	6.63%	-6.01%	3.91%	-2.5%	14.8%	8.16%	8.91%	11%	3.77%
CCNc1cc2c(nn1)CCN(C(=O)Cc1c(C)noc1C)C2	-9.15%	7.89%	9.72%	1.08%	-5.51%	0.719%	3.47%	6.32%	0.493%	1.24%	3.07%
c1ccc(OCCN2CCCC(c3noc(C4CC4)n3)C2)cc1 (configuration not stated)	-8.89%	0%	3.25%	-3.02%	-3.02%	-1.56%	10.1%	6.37%	-4.92%	1.24%	-2.68%
Cc1ncsc1C(=O)NCCSCc1cccs1	-1.5%	2.7%	-1.07%	13.7%	3.44%	-3.14%	7.9%	16.5%	0%	11%	-5.27%
